Test results: ChEMBL document CHEMBL1961873, “Compounds: GSK PKIS; Assays: Nanosyn kinase panel” (2012)

Columns and labels:
[1] = target: RAC-alpha serine/threonine-protein kinase (Homo sapiens) (UniProt P31749); conditions: at 0.1 µM
[2] = target: RAC-alpha serine/threonine-protein kinase (Homo sapiens) (UniProt P31749); conditions: at 1 µM
[3] = target: RAC-beta serine/threonine-protein kinase (Homo sapiens) (UniProt P31751); conditions: at 0.1 µM
[4] = target: RAC-beta serine/threonine-protein kinase (Homo sapiens) (UniProt P31751); conditions: at 1 µM
[5] = target: RAC-gamma serine/threonine-protein kinase (Homo sapiens) (UniProt Q9Y243); conditions: at 0.1 µM
RAC-gamma serine/threonine-protein kinase (Homo sapiens), sequence (Q9Y243 whole entry): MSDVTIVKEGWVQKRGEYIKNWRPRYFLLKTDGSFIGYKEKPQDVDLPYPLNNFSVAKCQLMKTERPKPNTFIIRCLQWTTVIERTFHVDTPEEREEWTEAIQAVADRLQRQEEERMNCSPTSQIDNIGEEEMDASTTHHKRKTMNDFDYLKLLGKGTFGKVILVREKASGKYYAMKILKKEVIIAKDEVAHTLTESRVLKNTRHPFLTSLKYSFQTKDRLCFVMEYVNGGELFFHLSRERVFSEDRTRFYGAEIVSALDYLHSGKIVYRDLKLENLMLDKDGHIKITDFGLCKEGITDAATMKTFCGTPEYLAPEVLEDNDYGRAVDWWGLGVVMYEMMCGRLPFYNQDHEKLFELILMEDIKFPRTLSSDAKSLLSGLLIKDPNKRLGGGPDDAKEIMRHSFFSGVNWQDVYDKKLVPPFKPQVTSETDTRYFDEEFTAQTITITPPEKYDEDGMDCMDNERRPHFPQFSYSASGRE

[6] = target: RAC-gamma serine/threonine-protein kinase (Homo sapiens) (UniProt Q9Y243); conditions: at 1 µM
[7] = target: G protein-coupled receptor kinase 6 (Homo sapiens) (UniProt P43250); conditions: at 0.1 µM
G protein-coupled receptor kinase 6 (Homo sapiens), sequence (P43250 whole entry, looked up): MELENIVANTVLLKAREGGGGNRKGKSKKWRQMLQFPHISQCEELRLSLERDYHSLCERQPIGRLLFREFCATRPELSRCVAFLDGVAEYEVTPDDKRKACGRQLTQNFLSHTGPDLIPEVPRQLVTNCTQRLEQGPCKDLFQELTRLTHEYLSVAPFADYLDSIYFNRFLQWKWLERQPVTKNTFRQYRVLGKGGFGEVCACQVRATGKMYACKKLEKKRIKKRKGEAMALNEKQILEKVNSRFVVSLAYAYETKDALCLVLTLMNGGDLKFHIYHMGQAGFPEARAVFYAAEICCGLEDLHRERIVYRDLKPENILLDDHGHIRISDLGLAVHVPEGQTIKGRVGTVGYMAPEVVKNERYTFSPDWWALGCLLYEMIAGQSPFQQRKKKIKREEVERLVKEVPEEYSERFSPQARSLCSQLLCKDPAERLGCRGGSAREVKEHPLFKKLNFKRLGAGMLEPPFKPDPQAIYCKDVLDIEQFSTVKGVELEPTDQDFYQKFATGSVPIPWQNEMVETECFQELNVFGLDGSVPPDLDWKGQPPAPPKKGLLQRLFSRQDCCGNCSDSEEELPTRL

[8] = target: G protein-coupled receptor kinase 6 (Homo sapiens) (UniProt P43250); conditions: at 1 µM
[9] = target: T1, Rhodopsin kinase GRK7 (Homo sapiens) (UniProt Q8WTQ7); conditions: at 0.1 µM
T1 sequence (whole entry): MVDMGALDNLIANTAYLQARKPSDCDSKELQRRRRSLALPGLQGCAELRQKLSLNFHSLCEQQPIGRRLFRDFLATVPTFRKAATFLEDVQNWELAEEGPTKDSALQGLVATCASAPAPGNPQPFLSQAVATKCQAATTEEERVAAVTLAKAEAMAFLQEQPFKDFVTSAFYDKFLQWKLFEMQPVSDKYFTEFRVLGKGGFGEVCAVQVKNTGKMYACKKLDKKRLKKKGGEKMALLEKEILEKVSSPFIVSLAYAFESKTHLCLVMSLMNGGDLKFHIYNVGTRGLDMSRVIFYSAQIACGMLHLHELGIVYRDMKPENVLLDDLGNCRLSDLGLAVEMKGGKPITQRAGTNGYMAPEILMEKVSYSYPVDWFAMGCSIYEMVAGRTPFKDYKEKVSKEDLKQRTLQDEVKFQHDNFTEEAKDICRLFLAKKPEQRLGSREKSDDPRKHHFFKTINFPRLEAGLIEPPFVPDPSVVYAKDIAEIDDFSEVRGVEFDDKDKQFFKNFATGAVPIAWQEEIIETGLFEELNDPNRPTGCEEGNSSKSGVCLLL

[10] = target: T1, Rhodopsin kinase GRK7 (Homo sapiens); conditions: at 1 µM

RAC-alpha serine/threonine-protein kinase (Homo sapiens), sequence (P31749 whole entry): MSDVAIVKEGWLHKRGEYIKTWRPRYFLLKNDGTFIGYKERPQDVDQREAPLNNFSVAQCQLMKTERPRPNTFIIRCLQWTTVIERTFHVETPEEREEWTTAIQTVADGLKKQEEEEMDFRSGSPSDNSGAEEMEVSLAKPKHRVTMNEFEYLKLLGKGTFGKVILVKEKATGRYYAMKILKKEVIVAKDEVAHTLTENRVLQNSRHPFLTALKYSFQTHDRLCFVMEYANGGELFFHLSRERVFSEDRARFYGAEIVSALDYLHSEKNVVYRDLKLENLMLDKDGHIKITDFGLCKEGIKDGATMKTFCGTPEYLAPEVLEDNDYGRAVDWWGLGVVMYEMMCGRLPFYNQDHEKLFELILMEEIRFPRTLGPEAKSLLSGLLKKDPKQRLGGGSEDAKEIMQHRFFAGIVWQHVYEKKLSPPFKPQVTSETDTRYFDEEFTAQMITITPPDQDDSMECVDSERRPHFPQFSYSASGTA
RAC-beta serine/threonine-protein kinase (Homo sapiens), sequence (P31751 whole entry): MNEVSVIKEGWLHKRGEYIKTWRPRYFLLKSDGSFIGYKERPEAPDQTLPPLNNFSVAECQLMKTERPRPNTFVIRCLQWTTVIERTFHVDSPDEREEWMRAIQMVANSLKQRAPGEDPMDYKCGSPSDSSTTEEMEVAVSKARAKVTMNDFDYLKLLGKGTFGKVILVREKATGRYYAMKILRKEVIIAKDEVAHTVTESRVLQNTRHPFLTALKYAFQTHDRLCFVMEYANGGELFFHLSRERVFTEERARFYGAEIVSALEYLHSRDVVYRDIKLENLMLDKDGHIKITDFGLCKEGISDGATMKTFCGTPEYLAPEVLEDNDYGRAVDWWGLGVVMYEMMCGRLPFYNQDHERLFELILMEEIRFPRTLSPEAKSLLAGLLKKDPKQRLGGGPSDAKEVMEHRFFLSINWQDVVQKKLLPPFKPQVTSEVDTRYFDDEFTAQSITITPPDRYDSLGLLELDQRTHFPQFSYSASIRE

Compound	inhibition [1]	inhibition [2]	inhibition [3]	inhibition [4]	inhibition [5]	inhibition [6]	inhibition [7]	inhibition [8]	inhibition [9]	inhibition [10]
CNC(=O)c1cc(-c2ccc(F)cc2)cc(-c2ccc(S(=O)(=O)N3CCCC3)cc2)c1N	0.66%	0.31%	1.23%	1.37%	0.7%	3.34%	1.55%	2.77%	9.52%	2.15%
COC(=O)c1sc(-n2cnc3cc(OC)c(OC)cc32)cc1OCc1ccccc1C(F)(F)F	0.87%	0.62%	2.35%	1.5%	-0.55%	1.41%	-0.86%	1.16%	2.73%	7.64%
FC(F)(F)c1cccc(-c2nn3ncccc3c2-c2ccnc(Nc3ccc4c(c3)OCCO4)n2)c1	0.59%	1.44%	2.75%	1.12%	1.47%	0.72%	-1.22%	-2.46%	1.8%	1.11%
CCn1c(-c2nonc2N)nc2cnc(Oc3cccc(NC(=O)c4ccc(N(C)C)cc4)c3)cc21	0.51%	7.63%	0.71%	8.4%	1.82%	10.2%	0.82%	2.85%	2.74%	4.11%
CN1CCC(n2cnc(-c3ccc(F)cc3)c2-c2ccnc(N)n2)CC1	0.24%	0.29%	0.39%	0.66%	2.57%	2.05%	1.6%	2.25%	3.11%	5.7%
N#Cc1c(NC(=O)c2ccc(F)cc2)sc2c1CCCC2	-0.22%	0.69%	0.36%	0.77%	2.13%	0.2%	2.85%	4.08%	0.7%	4.43%
COc1ccc(-c2cc(-c3c[nH]nc3-c3ccccn3)ccn2)cc1	0.93%	1.5%	2.54%	1.95%	1.66%	1.52%	8.13%	8.91%	3.59%	6.26%
COc1cc2c(cc1Nc1nc(Nc3ccsc3C(N)=O)c3cc[nH]c3n1)N(C(=O)CN(C)C)CCC2(C)C	1.26%	0.48%	2.13%	2.14%	0.83%	2.54%	49.5%	87.2%	34.2%	63.2%
COc1ccc(-c2nn3ncccc3c2-c2ccnc(Nc3ccc4c(c3)OCCO4)n2)cc1	-0.35%	-0.09%	-0.91%	-0.18%	0.24%	2.32%	-1.91%	-1.49%	4.16%	2.81%
COc1ccc2c(-c3ccnc(Nc4cccc(OC(F)(F)F)c4)n3)cnn2n1	0.95%	0.97%	2.41%	1.51%	1.3%	1.57%	4.64%	5.84%	5.16%	4.9%
COc1cccc(-n2ncc3c(N/N=C/c4ccc(F)cc4)ncnc32)c1	0.98%	0.49%	2%	1.56%	1.42%	0.92%	5.53%	7.7%	3.44%	19.5%
CCOc1ccc2c(-c3ccnc(Nc4cccc(C(F)(F)F)c4)n3)cnn2n1	0.26%	0.31%	0.57%	1.35%	-0.38%	4.77%	-2.91%	-2.59%	3.77%	0.86%
CC(C)COC(=O)c1ccc2c(c1)/C(=C/Nc1ccc(S(N)(=O)=O)cc1)C(=O)N2	1.6%	2.22%	0.67%	1.73%	1.5%	6.82%	1.33%	10.1%	-4.26%	9.41%
O=S(=O)(CCNCc1ccc(-c2ccc3ncnc(Nc4ccc(OCc5cccc(F)c5)c(Cl)c4)c3c2)o1)c1ccccc1	1.7%	1.71%	2.21%	3.29%	0.84%	3.13%	1.68%	1.4%	8.83%	2.27%
Cc1ccc2c(-c3ccnc(Nc4ccccc4)n3)c(-c3ccc(F)cc3)nn2n1	0.59%	0.99%	2.02%	1.95%	1.53%	1.01%	0.38%	-3.54%	1.12%	-6.29%
Cc1ccc(O)cc1Nc1ccnc2cc(-c3ccccn3)ccc12	1.31%	1.02%	2.69%	2.45%	1.16%	2.32%	1.43%	-3.7%	4%	-2.85%
Fc1ccc(-c2nn3ncccc3c2-c2ccnc(Nc3ccc4c(c3)OCCO4)n2)cc1	0.05%	0.97%	1.99%	1.14%	0.88%	1.56%	2.14%	1.87%	1.38%	5.57%
